# About 79,000 compounds went through this panel and 15% of them were active in at least one assay; those are over-represented in the sample as a whole. Unmarked numbers belong to inactive results. Calls of active or inactive are those of the source. No stated cut-off is given here; in the data, active means growth inhibition above about 70%; inactive means the rest.
# Key:
# [1] = NCI Yeast Anticancer Drug Screen. Data for the rad52 strain (AID 147);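 further: 0% = growth of vehicle-treated control cultures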; conditions: S. cerevisiae rad52 mutant growth inhibition, active compounds read high
# Method in brief: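 Here a repair-compromised yeast strain receives each compound; its growth is then quantified and normalised to vehicle-only controls.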
# [2] = NCI Yeast Anticancer Drug Screen. Data for the wt1 strain (AID 149);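 further: 0% = growth of vehicle-treated wt1 cultures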; conditions: S. cerevisiae wt1 strain (SPY 50644) growth inhibition, active compounds read high
# Method in brief: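 Using yeast strain wt1, compound-induced growth inhibition was determined against vehicle-treated cultures.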
# [3] = NCI Yeast Anticancer Drug Screen. Data for the rad50EPP+ strain (AID 151);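 further: 0% = growth of vehicle-treated control cultures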; conditions: S. cerevisiae rad50 mutant strain, active compounds read high
# Method in brief: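 Read-out is yeast growth inhibition relative to vehicle; cells used were the rad50EPP+ strain.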
# [4] = NCI Yeast Anticancer Drug Screen. Data for the mgt1 strain (AID 153); conditions: S. cerevisiae mgt1 mutant growth inhibition, active compounds read high
# Method in brief: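 Measured: inhibition of mgt1 yeast growth by compound, normalized to vehicle-treated cultures.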
# [5] = NCI Yeast Anticancer Drug Screen. Data for the rad50 strain (AID 155);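 further: 0% = growth of vehicle-only cultures of the same strain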; conditions: S. cerevisiae rad50 strain growth inhibition, active compounds read high
# Method in brief: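 Relative growth inhibition (compound vs vehicle) was measured in yeast with a defined repair-gene alteration.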
# [6] = NCI Yeast Anticancer Drug Screen. Data for the mec2-1 strain (AID 157); conditions: S. cerevisiae mec2-1 strain, active compounds read high
# Method in brief: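 Using mec2-1 yeast: add compound, measure growth, express inhibition versus vehicle-treated cultures.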
# [7] = NCI Yeast Anticancer Drug Screen. Data for the rad14 strain (AID 159);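 further: 0% = growth of vehicle-treated control cultures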; conditions: S. cerevisiae rad14 strain growth inhibition, active compounds read high
# Method in brief: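 Screen for anticancer potential: a yeast strain altered in DNA damage repair is grown with compound, and reduced growth is quantified against vehicle controls.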
# [8] = NCI Yeast Anticancer Drug Screen. Data for the sgs1 mgt1 strain (AID 161);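 further: 0% = growth of cultures given vehicle only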; conditions: S. cerevisiae sgs1 mgt1 strain, active compounds read high
# Method in brief: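 This yeast growth screen uses a strain with defined DNA-repair lesions; compound-treated growth is compared with vehicle-treated growth.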
# [9] = NCI Yeast Anticancer Drug Screen. Data for the CLN2oe strain (AID 163);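 further: 0% = growth of vehicle-only control cultures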; conditions: S. cerevisiae CLN2oe strain, active compounds read high
# Method in brief: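 Whole-cell yeast growth assay. A strain engineered for altered cell-cycle control received compound, and inhibition relative to vehicle-treated cultures was recorded.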
# [10] = NCI Yeast Anticancer Drug Screen. Data for the cln2 rad14 strain (AID 165);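 further: 0% = growth equal to vehicle treated cultures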; conditions: S. cerevisiae cln2 rad14 strain, active compounds read high
# Method in brief: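 Yeast strain cln2 rad14, bearing defects in cell cycle control and DNA repair, serves as the test system; values reflect growth inhibition compared with vehicle.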
# [11] = NCI Yeast Anticancer Drug Screen. Data for the bub3 strain (AID 167); conditions: S. cerevisiae bub3 mutant strain, active compounds read high
# Method in brief: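 Screening used yeast with an engineered genetic alteration affecting cell cycle control. Compound-exposed cultures were compared with vehicle cultures, and reduced growth was taken as inhibition.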
# [12] = NCI Yeast Anticancer Drug Screen. Data for the mlh1 strain (AID 171);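 further: 0% = growth of vehicle-treated control cultures of the same strain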; conditions: S. cerevisiae mlh1 strain growth inhibition, active compounds read high
# Method in brief: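 A yeast strain with a defined genetic lesion serves as the test organism. Cultures receive compound or vehicle, and growth is measured.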
# [13] = NCI Yeast Anticancer Drug Screen. Data for the sgs1 strain (AID 173);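 further: 0% = growth of vehicle-only control cultures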; conditions: S. cerevisiae sgs1 mutant, active compounds read high
# Method in brief: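 A genetically defined yeast mutant is incubated with the test compound, and its growth is compared to that of the same strain given vehicle.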
# [14] = NCI Yeast Anticancer Drug Screen. Data for the mlh1 rad18 strain (AID 175); conditions: S. cerevisiae mlh1 rad18 strain growth inhibition, active compounds read high
# Method in brief: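 Steps: expose repair-defective yeast to compound; measure growth; express inhibition against vehicle-treated controls.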
# [15] = NCI Yeast Anticancer Drug Screen. Data for the rad18 strain (AID 177); conditions: S. cerevisiae rad18 mutant growth inhibition, active compounds read high
# Method in brief: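 Measured value is growth inhibition of a yeast strain bearing a DNA repair alteration, referenced to vehicle-treated cells.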
# [16] = at 5.0 µM (retest, dose inferred, filed as 0.5)
# [17] = at 50.0 µM (retest, dose inferred, filed as 5.0)
compound,measurement,setting,value
O=[N+]([O-])c1cccc2nc3ccccc3c(NCCC[N+]3([O-])CCCCC3)c12,growth inhibition,[1]; at 1.2 µM,20%
same,growth inhibition,[1]; at 3.7 µM,47%
same,growth inhibition,[1]; at 11.0 µM,80% (active)
same,growth inhibition,[1]; at 33.0 µM,90% (active)
same,growth inhibition,[1]; at 100.0 µM,94% (active)
same,growth inhibition,[2]; at 1.2 µM,1%
same,growth inhibition,[2]; at 3.7 µM,2%
same,growth inhibition,[2]; at 11.0 µM,4%
same,growth inhibition,[2]; at 33.0 µM,15%
same,growth inhibition,[2]; at 100.0 µM,46%
same,growth inhibition,[3]; at 1.2 µM,10%
same,growth inhibition,[3]; at 3.7 µM,36%
same,growth inhibition,[3]; at 11.0 µM,77% (active)
same,growth inhibition,[3]; at 33.0 µM,93% (active)
same,growth inhibition,[3]; at 100.0 µM,96% (active)
same,growth inhibition,[4]; at 1.2 µM,0%
same,growth inhibition,[4]; at 3.7 µM,1%
same,growth inhibition,[4]; at 11.0 µM,5%
same,growth inhibition,[4]; at 33.0 µM,7%
same,growth inhibition,[4]; at 100.0 µM,56%
same,growth inhibition,[5]; at 1.2 µM,4%
same,growth inhibition,[5]; at 3.7 µM,16%
same,growth inhibition,[5]; [16],67%
same,growth inhibition,[5]; at 11.0 µM,47%
same,growth inhibition,[5]; at 33.0 µM,82% (active)
same,growth inhibition,[5]; [17],93% (active)
same,growth inhibition,[5]; at 50.0 µM,81.3% (active)
same,growth inhibition,[5]; at 100.0 µM,91% (active)
same,growth inhibition,[6]; at 1.2 µM,1%
same,growth inhibition,[6]; at 3.7 µM,8%
same,growth inhibition,[6]; [16],39%
same,growth inhibition,[6]; at 11.0 µM,35%
same,growth inhibition,[6]; at 33.0 µM,86% (active)
same,growth inhibition,[6]; [17],98% (active)
same,growth inhibition,[6]; at 50.0 µM,96% (active)
same,growth inhibition,[6]; at 100.0 µM,96% (active)
same,growth inhibition,[7]; at 1.2 µM,6%
same,growth inhibition,[7]; at 3.7 µM,28%
same,growth inhibition,[7]; at 11.0 µM,86% (active)
same,growth inhibition,[7]; at 33.0 µM,95% (active)
same,growth inhibition,[7]; at 100.0 µM,98% (active)
same,growth inhibition,[8]; [16],78% (active)
same,growth inhibition,[8]; [17],96% (active)
same,growth inhibition,[8]; at 50.0 µM,93.5% (active)
same,growth inhibition,[9]; at 1.2 µM,-2%
same,growth inhibition,[9]; at 3.7 µM,-5%
same,growth inhibition,[9]; at 11.0 µM,46%
same,growth inhibition,[9]; at 33.0 µM,85% (active)
same,growth inhibition,[9]; at 100.0 µM,94% (active)
same,growth inhibition,[10]; [16],95% (active)
same,growth inhibition,[10]; [17],98% (active)
same,growth inhibition,[10]; at 50.0 µM,97.1% (active)
same,growth inhibition,[11]; at 1.2 µM,-13%
same,growth inhibition,[11]; at 3.7 µM,-8%
same,growth inhibition,[11]; [16],-4%
same,growth inhibition,[11]; at 11.0 µM,34%
same,growth inhibition,[11]; at 33.0 µM,82% (active)
same,growth inhibition,[11]; [17],86% (active)
same,growth inhibition,[11]; at 50.0 µM,38.7%
same,growth inhibition,[11]; at 100.0 µM,87% (active)
same,growth inhibition,[12]; at 1.2 µM,0%
same,growth inhibition,[12]; at 3.7 µM,2%
same,growth inhibition,[12]; at 11.0 µM,8%
same,growth inhibition,[12]; at 33.0 µM,28%
same,growth inhibition,[12]; at 100.0 µM,66%
same,growth inhibition,[13]; at 1.2 µM,40%
same,growth inhibition,[13]; at 3.7 µM,70% (active)
same,growth inhibition,[13]; at 11.0 µM,84% (active)
same,growth inhibition,[13]; at 33.0 µM,91% (active)
same,growth inhibition,[13]; at 100.0 µM,93% (active)
same,growth inhibition,[14]; [16],84% (active)
same,growth inhibition,[14]; [17],98% (active)
same,growth inhibition,[14]; at 50.0 µM,94.4% (active)
same,growth inhibition,[15]; at 1.2 µM,93% (active)
same,growth inhibition,[15]; at 3.7 µM,95% (active)
same,growth inhibition,[15]; at 11.0 µM,96% (active)
same,growth inhibition,[15]; at 33.0 µM,96% (active)
same,growth inhibition,[15]; at 100.0 µM,96% (active)
Cc1ccccc1N=Cc1cc(Cl)ccc1O,growth inhibition,[1]; at 1.2 µM,-11%
same,growth inhibition,[1]; at 3.7 µM,-3%
same,growth inhibition,[1]; at 11.0 µM,4%
same,growth inhibition,[1]; at 33.0 µM,21%
same,growth inhibition,[1]; at 100.0 µM,96% (active)
same,growth inhibition,[2]; at 1.2 µM,-4%
same,growth inhibition,[2]; at 3.7 µM,-5%
same,growth inhibition,[2]; at 11.0 µM,-7%
same,growth inhibition,[2]; at 33.0 µM,7%
same,growth inhibition,[2]; at 100.0 µM,75% (active)
same,growth inhibition,[3]; at 1.2 µM,3%
same,growth inhibition,[3]; at 3.7 µM,18%
same,growth inhibition,[3]; at 11.0 µM,35%
same,growth inhibition,[3]; at 33.0 µM,58%
same,growth inhibition,[3]; at 100.0 µM,85% (active)
same,growth inhibition,[4]; at 1.2 µM,-1%
same,growth inhibition,[4]; at 3.7 µM,-4%
same,growth inhibition,[4]; at 11.0 µM,-2%
same,growth inhibition,[4]; at 33.0 µM,14%
same,growth inhibition,[4]; at 100.0 µM,89% (active)
same,growth inhibition,[5]; at 1.2 µM,-5%
same,growth inhibition,[5]; at 3.7 µM,-1%
same,growth inhibition,[5]; [16],-74%
same,growth inhibition,[5]; at 11.0 µM,10%
same,growth inhibition,[5]; at 33.0 µM,44%
same,growth inhibition,[5]; [17],66%
same,growth inhibition,[5]; at 50.0 µM,51.3%
same,growth inhibition,[5]; at 100.0 µM,98% (active)
same,growth inhibition,[6]; at 1.2 µM,1%
same,growth inhibition,[6]; at 3.7 µM,-1%
same,growth inhibition,[6]; [16],-7%
same,growth inhibition,[6]; at 11.0 µM,1%
same,growth inhibition,[6]; at 33.0 µM,2%
same,growth inhibition,[6]; [17],16%
same,growth inhibition,[6]; at 50.0 µM,35.7%
same,growth inhibition,[6]; at 100.0 µM,53%
same,growth inhibition,[7]; at 1.2 µM,-2%
same,growth inhibition,[7]; at 3.7 µM,1%
same,growth inhibition,[7]; at 11.0 µM,11%
same,growth inhibition,[7]; at 33.0 µM,44%
same,growth inhibition,[7]; at 100.0 µM,98% (active)
same,growth inhibition,[8]; [16],-13%
same,growth inhibition,[8]; [17],44%
same,growth inhibition,[8]; at 50.0 µM,26.5%
same,growth inhibition,[9]; at 1.2 µM,2%
same,growth inhibition,[9]; at 3.7 µM,3%
same,growth inhibition,[9]; at 11.0 µM,8%
same,growth inhibition,[9]; at 33.0 µM,12%
same,growth inhibition,[9]; at 100.0 µM,60%
same,growth inhibition,[10]; [16],-32%
same,growth inhibition,[10]; [17],-16%
same,growth inhibition,[10]; at 50.0 µM,-13.1%
same,growth inhibition,[11]; at 1.2 µM,-6%
same,growth inhibition,[11]; at 3.7 µM,-4%
same,growth inhibition,[11]; [16],-68%
same,growth inhibition,[11]; at 11.0 µM,-1%
same,growth inhibition,[11]; at 33.0 µM,16%
same,growth inhibition,[11]; [17],-4%
same,growth inhibition,[11]; at 50.0 µM,42%
same,growth inhibition,[11]; at 100.0 µM,90% (active)

# — PubChem BioAssay (NCI)
